Measurements taken from PubChem BioAssay AID1159580 (chemical genetic matrix, 2015).
Out of some 5,500 compounds screened, about 2,000 (36%) were called active. Not shown: some 18% with an inconclusive outcome. Rule as the data show it: active = normalized growth mostly below about 0.91 (no sharp cut-off); inconclusive = no clear call, values can overlap the other calls; inactive = mostly above about 0.92. The list shows a part of the results.

Assay: chemical genetic growth profiling, strain panel (AID 1159580);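 also: tested at 20 µM; growth read once vehicle control cultures reached saturation at 30 °C; 1 = growth at the plate median or of vehicle wells; lower values mean less growth of the strain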
Details: growth OD

Measured: normalized growth

N#CC(c1ccccc1)N1CCCCC1 (stereo not drawn)
inactive: S. cerevisiae deletion strains, locus YAL013W, strain DEP1, active compounds read low 1.04 | S. cerevisiae deletion strains, locus YBR229C, strain ROT2, active compounds read low 0.995 | S. cerevisiae deletion strains, locus YDL101C, strain DUN1, active compounds read low 1 | S. cerevisiae deletion strains, locus YDL134C, strain PPH21, active compounds read low 0.99 | S. cerevisiae deletion strains, locus YDR150W, strain NUM1, active compounds read low 0.964 | S. cerevisiae deletion strains, locus YEL061C, strain CIN8, active compounds read low 1.02 | S. cerevisiae deletion strains, locus YGR078C, strain PAC10, active compounds read low 1 | S. cerevisiae deletion strains, locus YHR030C, strain SLT2, active compounds read low 1.04 | S. cerevisiae deletion strains, locus YHR087W, strain rtc3, active compounds read low 0.995 | S. cerevisiae deletion strains, locus YJR043C, strain POL32, active compounds read low 0.994 | S. cerevisiae deletion strains, locus YJR075W, strain HOC1, active compounds read low 0.984 | S. cerevisiae deletion strains, locus YKL190W, strain CNB1, active compounds read low 0.99 | S. cerevisiae deletion strains, locus YLR039C, strain RIC1, active compounds read low 0.969 | S. cerevisiae deletion strains, locus YLR058C, strain SHM2 (second series), active compounds read low 0.987 | S. cerevisiae deletion strains, locus YLR085C, strain ARP6, active compounds read low 1.02 | S. cerevisiae deletion strains, locus YLR262C, strain YPT6, active compounds read low 1.02 | S. cerevisiae deletion strains, locus YML094W, strain GIM5, active compounds read low 1.02 | S. cerevisiae deletion strains, locus YMR219W, strain ESC1, active compounds read low 1.01 | S. cerevisiae deletion strains, locus YMR263W, strain SAP30, active compounds read low 1.01 | S. cerevisiae deletion strains, locus YMR307W, strain GAS1, active compounds read low 0.928 | S. cerevisiae deletion strains, locus YNL153C, strain GIM3, active compounds read low 1 | S. cerevisiae deletion strains, locus YNL298W, strain CLA4 (second series), active compounds read low 0.985 | S. cerevisiae deletion strains, locus YNL322C, strain KRE1, active compounds read low 1.01 | S. cerevisiae deletion strains, locus YNR030W, strain Alg12, active compounds read low 1 | S. cerevisiae deletion strains, locus YPL055C, strain LGE1, active compounds read low 1.03 | S. cerevisiae deletion strains, locus YPL241C, strain CIN2, active compounds read low 0.975 | S. cerevisiae deletion strains, locus YPR135W, strain CTF4, active compounds read low 1.19 | S. cerevisiae strains, strain wild type, active compounds read low 0.985
